PubChem BioAssay (NCATS)
Results filed as inconclusive are left out. The source made the active and inactive calls. Calls come from the whole dose curve; as a rule, active = well fitted inhibition curve with a large enough effect; inconclusive = small, poorly fitted or top-dose-only effect; inactive = flat fitted curve, though single readings scatter.

Columns and labels:
Assay in all cases: qHTS profiling for inhibitors of Plasmodium falciparum proliferation (AID 504749); note: nearly all actives have a fitted effect of over 60% in size
Conditions in all cases: P. falciparum in erythrocytes, SYBR Green DNA, 72 h; series mostly up to 28.7 µM
CP297 = test system: CP297
How it was run: (§1)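 Three-day growth assay of blood-stage parasites in erythrocytes (0.3% parasitemia, 2.5% hematocrit) at 37 C, 5% CO2, quantified by SYBR Green DNA staining after overnight detergent lysis.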

CP305 = test system: CP305
How it was run: as §1

CP315 = test system: CP315
How it was run: as §1

CP325 = test system: CP325
How it was run: as §1

CP329 = test system: CP329
How it was run: as §1

CP335 = test system: CP335
How it was run: as §1

DFO2036 = test system: DFO2036
How it was run: as §1

DIV14 = test system: DIV14
How it was run: as §1

DIV17 = test system: DIV17
How it was run: as §1

DIV30 = test system: DIV30
How it was run: as §1

Dd2 = test system: Dd2
How it was run: as §1

ECU = test system: ECU
How it was run: as §1

FAB9 = test system: FAB9
How it was run: as §1

GB4 = test system: GB4
How it was run: as §1

HB3 = test system: HB3
How it was run: as §1

ICS = test system: ICS
How it was run: as §1

JCK = test system: JCK
How it was run: as §1

N140 = test system: N140
How it was run: as §1

P94_40 = test system: P94_40
How it was run: as §1

P93_24 = test system: P93_24
How it was run: as §1

Measured: Potency
Potency is the fitted concentration of half-maximal effect.

CC(=O)NS(=O)(=O)c1ccc(N)cc1
inactive: CP297 | CP305 | CP315 | CP325 | CP329 | CP335 | DFO2036 | DIV14 | DIV17 | DIV30 | Dd2 | ECU | FAB9 | GB4 | HB3 | ICS | JCK | N140 | P94_40

NS(=O)(=O)c1ccc(C(=O)O)cc1
inactive: CP297 | CP305 | CP315 | CP325 | CP329 | CP335 | DFO2036 | DIV14 | DIV17 | DIV30 | Dd2 | ECU | FAB9 | GB4 | HB3 | ICS | JCK | N140 | P93_24 | P94_40

c1ccc2[nH]ccc2c1
inactive: CP297 | CP305 | CP315 | CP325 | CP329 | CP335 | DFO2036 | DIV14 | DIV17 | DIV30 | Dd2 | ECU | FAB9 | GB4 | HB3 | ICS | JCK | N140 | P93_24 | P94_40

COc1ccc(O)cc1
inactive: CP297 | CP305 | CP315 | CP325 | CP329 | CP335 | DFO2036 | DIV14 | DIV17 | DIV30 | Dd2 | ECU | FAB9 | GB4 | HB3 | ICS | JCK | N140 | P93_24 | P94_40

COC(=O)c1cccnc1
inactive: CP297 | CP305 | CP315 | CP325 | CP329 | CP335 | DFO2036 | DIV14 | DIV17 | DIV30 | Dd2 | ECU | FAB9 | GB4 | HB3 | ICS | JCK | N140 | P94_40

CC(C)CCOC(=O)c1ccc(N(C)C)cc1
inactive: CP297 | CP305 | CP315 | CP325 | CP329 | CP335 | DFO2036 | DIV14 | DIV17 | DIV30 | Dd2 | ECU | FAB9 | GB4 | HB3 | ICS | JCK | P93_24 | P94_40

Nc1ccncc1N
inactive: CP297 | CP305 | CP315 | CP325 | CP329 | CP335 | DFO2036 | DIV14 | DIV17 | DIV30 | Dd2 | ECU | FAB9 | GB4 | HB3 | ICS | JCK | N140 | P93_24 | P94_40

CC(C)=CCC/C(C)=C/CO
inactive: CP297 | CP305 | CP315 | CP325 | CP329 | CP335 | DFO2036 | DIV14 | DIV17 | DIV30 | Dd2 | ECU | FAB9 | GB4 | HB3 | ICS | JCK | N140 | P93_24 | P94_40

C=CCNC(N)=S
inactive: CP297 | CP305 | CP315 | CP325 | CP329 | CP335 | DFO2036 | DIV14 | DIV17 | DIV30 | Dd2 | ECU | FAB9 | GB4 | HB3 | ICS | JCK | N140 | P93_24 | P94_40

CN1CCN(C(=O)C2CCCCC2)CC1
inactive: CP297 | CP305 | CP315 | CP325 | CP329 | CP335 | DFO2036 | DIV14 | DIV17 | DIV30 | Dd2 | ECU | FAB9 | GB4 | HB3 | ICS | JCK | N140 | P93_24 | P94_40

OCc1ccc(Cl)cc1Cl
inactive: CP297 | CP305 | CP315 | CP325 | CP329 | CP335 | DFO2036 | DIV14 | DIV17 | DIV30 | Dd2 | ECU | FAB9 | GB4 | HB3 | ICS | JCK | N140 | P93_24 | P94_40

NC(=O)CC[C@@H](N)C(=O)O
inactive: CP297 | CP305 | CP315 | CP325 | CP329 | CP335 | DFO2036 | DIV14 | DIV17 | DIV30 | Dd2 | ECU | FAB9 | GB4 | HB3 | ICS | JCK | N140 | P94_40

CCN(CC)C(=O)c1cccc(C)c1
inactive: CP297 | CP305 | CP315 | CP325 | CP329 | CP335 | DFO2036 | DIV14 | DIV17 | DIV30 | Dd2 | ECU | FAB9 | GB4 | HB3 | ICS | JCK | N140 | P93_24 | P94_40

CC(=O)Oc1cccc(C)c1
inactive: CP297 | CP305 | CP315 | CP325 | CP329 | CP335 | DFO2036 | DIV14 | DIV17 | DIV30 | Dd2 | ECU | FAB9 | GB4 | HB3 | ICS | JCK | N140 | P93_24 | P94_40

CC(=O)NCc1c(I)c(NC(C)=O)c(I)c(C(=O)O)c1I
active: JCK 11.2 µM
inactive: CP297 | CP305 | CP315 | CP325 | CP329 | CP335 | DFO2036 | DIV14 | DIV17 | DIV30 | Dd2 | ECU | FAB9 | GB4 | HB3 | ICS | N140 | P93_24 | P94_40

Cc1cc(C)nc(NS(=O)(=O)c2ccc(N)cc2)n1
inactive: CP297 | CP305 | CP315 | CP325 | CP329 | CP335 | DFO2036 | DIV14 | DIV17 | DIV30 | Dd2 | ECU | FAB9 | GB4 | HB3 | ICS | JCK | N140 | P93_24 | P94_40

CCCCCCCCCCCCCCCCC(C(=O)O)C(O)(CC(=O)O)C(=O)O (stereo unspecified)
inactive: CP297 | CP305 | CP315 | CP325 | CP329 | CP335 | DFO2036 | DIV14 | DIV17 | DIV30 | Dd2 | ECU | FAB9 | GB4 | HB3 | ICS | JCK | N140 | P93_24 | P94_40

Cc1ncc(CO)c(CN)c1O
inactive: CP297 | CP305 | CP315 | CP325 | CP329 | CP335 | DFO2036 | DIV14 | DIV17 | DIV30 | Dd2 | ECU | FAB9 | GB4 | HB3 | ICS | JCK | N140 | P94_40

Cc1c(N(C)C)c(=O)n(-c2ccccc2)n1C
inactive: CP297 | CP305 | CP315 | CP325 | CP329 | CP335 | DFO2036 | DIV14 | DIV17 | DIV30 | Dd2 | ECU | FAB9 | GB4 | HB3 | ICS | JCK | N140 | P93_24 | P94_40

O=C1CC[C@@H](C(=O)O)N1
inactive: CP297 | CP305 | CP315 | CP325 | CP329 | CP335 | DFO2036 | DIV14 | DIV30 | Dd2 | ECU | FAB9 | HB3 | JCK | N140 | P94_40

O=C(c1ccccc1)C(O)c1ccccc1 (stereo unspecified)
inactive: CP297 | CP305 | CP315 | CP325 | CP329 | CP335 | DFO2036 | DIV30 | Dd2 | ECU | FAB9 | HB3 | ICS | JCK | N140 | P93_24 | P94_40

Nc1ncnc2c1ncn2[C@@H]1O[C@H](COP(=O)(O)O)[C@@H](O)[C@H]1O
inactive: CP297 | CP305 | CP315 | CP325 | CP329 | CP335 | DFO2036 | DIV14 | DIV17 | DIV30 | Dd2 | ECU | FAB9 | GB4 | HB3 | JCK | N140 | P93_24 | P94_40

CC(=O)OCC(COC(C)=O)OC(C)=O
inactive: CP297 | CP305 | CP315 | CP325 | CP329 | DFO2036 | DIV14 | DIV17 | DIV30 | Dd2 | ECU | FAB9 | GB4 | HB3 | ICS | JCK | N140 | P93_24 | P94_40

O=C(O)c1ccc[n+]([O-])c1
inactive: CP297 | CP305 | CP315 | CP325 | CP329 | CP335 | DFO2036 | DIV17 | DIV30 | Dd2 | ECU | FAB9 | GB4 | HB3 | ICS | JCK | N140 | P93_24 | P94_40

COc1ccc(C(=O)NCc2ccc(OCCN(C)C)cc2)cc1OC
inactive: CP297 | CP305 | CP315 | CP325 | CP329 | CP335 | DFO2036 | DIV14 | DIV30 | Dd2 | ECU | FAB9 | GB4 | HB3 | ICS | JCK | N140 | P93_24 | P94_40

O=C(O)Cn1c(C(=O)Nc2nc(-c3ccccc3Cl)cs2)cc2ccccc21
inactive: CP297 | CP305 | CP315 | CP325 | CP329 | CP335 | DFO2036 | DIV14 | DIV17 | DIV30 | Dd2 | ECU | FAB9 | GB4 | HB3 | JCK | N140 | P93_24 | P94_40

OC[C@@H](O)[C@@H](O)[C@H](O)[C@H](O)CO
inactive: CP297 | CP305 | CP315 | CP325 | CP329 | DFO2036 | DIV14 | DIV17 | DIV30 | Dd2 | ECU | FAB9 | GB4 | HB3 | ICS | JCK | N140 | P93_24 | P94_40

CC(=O)N[C@@H](Cc1ccc(O)cc1)C(=O)O
inactive: CP297 | CP305 | CP315 | CP325 | CP329 | CP335 | DFO2036 | DIV14 | DIV17 | Dd2 | ECU | FAB9 | GB4 | HB3 | ICS | JCK | N140 | P93_24 | P94_40
